Results filed as inconclusive are left out. A call without a number means that no potency is given here. Activity calls are given as the source filed them. Calls come from the whole dose curve; as a rule, active = well fitted cell-killing curve with a large enough effect; inconclusive = small, poorly fitted or top-dose-only effect, or effect the other way; inactive = no such curve, though single readings can be large or run the other way.
Potency is the fitted concentration of half-maximal effect.

The experiment is described as follows: Quantitative High-Throughput drug screen in 47 multiple myeloma cell lines against the NCATS MIPE library collection: RPMI8226_ATCC cell viability assay (AID 1919871). Note: nearly all actives have a fitted effect of over 30% in size. The conditions noted are these: RPMI8226 myeloma viability, CellTiter-Glo ATP luminescence, 48 h; series mostly up to 45.8 µM. The source says: PI: Beverly A. Mock Ph.D.
Laboratory of Cancer Biology and Genetics,
Center for Cancer Research, National Cancer Institute,
National Institute of Health, Bethesda, Maryland
Drug resistance and disease progression are common in multiple myeloma (MM) patients, underscoring the need for new therapeutic combinations. […] We hypothesized that effective combinations would reduce MYC expression and enhance p16 activity. […] These preclinical data identify potentially useful drug combinations for evaluation in drug-resistant MM and reveal potential mechanisms of combined drug sensitivity.
Described herein is the primary MIPE qHTS used to cherrypick compounds. Validated compounds were then further tested for potential synergistic activiy.
[1] Peat TJ, Gaikwad SM, Dubois W, Gyabaah-Kessie N, Zhang S, Gorjifard S, Phyo Z, Andres M, Hughitt VK, Simpson RM, Miller MA, Girvin AT, Taylor A, Williams D, D'Antonio N, Zhang Y, Rajagopalan A, Flietner E, Wilson K, Zhang X, Shinn P, Klumpp-Thomas C, McKnight C, Itkin Z, Chen L, Kazandijian D, Zhang J, Michalowski AM, Simmons JK, Keats J, Thomas CJ, Mock BA. Drug combinations identified by high-throughput screening promote cell cycle transition and upregulate Smad pathways in myeloma. Cancer Lett. 2023 Aug 1;568:216284. doi: 10.1016/j.canlet.2023.216284. Epub 2023 Jun 24. PMID: 37356470; PMCID: PMC10408729.
SEQUENCE No. (e.g., 1, 2, 3, etc.); […] (e.g., Cells, Incubation, Reagent, etc.); VALUE and DESCRIPTION.
1; Cells; 5 uL; white, solid bottom 1536-well Greiner assay plate.
2; Compounds; 23 nL; Kalypsis pin tool (Wako USA) equipped with a 1536-well pin head to transfer to the assay plates.
3; Incubation; 48 hours; 37C incubation.
4; Reagent;5uL; CellTiter Glo (Promega).
5; Detector; 425V; Luminescence; Viewlux PerkinElmer.
NOTES (numbers refer to Sequence numbers above)
1. The cell-based screening methods employed in this study were like those previously published. Briefly, the corresponding myeloma cell lines were screened in 1,536-well plates with 500 cells, 5-uL per well for inhibition of cell viability (assessed by measuring ATP levels with CellTiterGlo).
2. NCATS MIPE 4.0 library of approved and investigational drugs were added using the Kalypsis pin tool. Wells treated with DMSO only for 100% viability and media only for 0% viability were used as controls.
3. The assay plates were covered and incubated for 48 hours in a 37C, 5% CO2 incubator with controlled humidity.
4. After 48 hours, CellTilter-GloTM luminescent substrate mix (Promega) reagent was added to the assay plate and plates we incubated for 5 min at room temperature.
5. Signal was measured as median relative luminescence units on a ViewLux (PerkinElmer) multiplate reader.
[1] Heske CM, Davis MI, Baumgart JT, Wilson K, Gormally MV, Chen L, Zhang X, Ceribelli M, Duveau DY, Guha R, Ferrer M, Arnaldez FI, Ji J, Tran HL, Zhang Y, Mendoza A, Helman LJ, Thomas CJ. Matrix Screen Identifies Synergistic Combination of PARP Inhibitors and Nicotinamide Phosphoribosyltransferase (NAMPT) Inhibitors in Ewing Sarcoma. Clin Cancer Res. 2017 Dec 1;23(23):7301-7311. doi: 10.1158/1078-0432.CCR-17-1121. Epub 2017 Sep 12. PMID: 28899971; PMCID: PMC6636827.
As to `CC(NCCc1ccc(O)cc1)C(O)c1ccc(O)cc1` (stereo not given), the Potency entry was “inactive”.
In the case of `CC[C@H](C)C(=O)O[C@H]1C[C@H](O)C=C2C=C[C@H](C)[C@H](CC[C@@H](O)C[C@@H](O)CC(=O)O)[C@H]21`, the Potency result is “inactive”.
Consider `C[C@@]1(c2cc(-c3cncnc3)c(F)cc2F)CCSC(N)=N1`, for which the Potency entry is “inactive”.
As to `CN1N=C(N)c2cn([C@@H]3O[C@H](COP(=O)(O)O)[C@@H](O)[C@@H]3O)c3ncnc1c23`, the Potency is 0.105 µM (active).
For `CSc1cccc(Nc2ncc3cc(-c4c(Cl)cccc4Cl)c(=O)n(C)c3n2)c1`, the Potency was 2.35 µM (active).
For `CCC[C@@H](NC(=O)[C@@H]1[C@H]2CCC[C@@H]2CN1C(=O)[C@@H](NC(=O)[C@@H](NC(=O)c1cnccn1)C1CCCCC1)C(C)(C)C)C(=O)C(=O)NC1CC1`, the Potency was 16.6 µM (active).
Regarding `CC(=O)N1CCN(c2ccc(OCc3nn(C)c(C)c3-c3cccc4c(CCCOc5cc(C)c(Cl)c(C)c5)c(C(=O)O)n(Cc5cccnc5)c34)cc2)CC1`, the Potency entry was “inactive”.
In the case of `Nc1ccn([C@@H]2O[C@H](CO)[C@@H](O)[C@H]2O)c(=O)n1`, the Potency result is “inactive”.
On to `CN[C@@H](C)[C@H]1[C@H](O)C[C@@]2(C)[C@@H]3CC[C@H]4C(C)(C)[C@@H](NC)CC[C@@]45C[C@@]35CC[C@]12C`, for which the Potency result was “inactive”.
On to `O=C(Nc1ncc(SCCN2CCCC2)s1)[C@]1(c2ccc(S(=O)(=O)C3CC3)cc2)C[C@@H]1C1CCCCC1`, for which the Potency is 23.5 µM (active).
Turning to `COc1cc(F)c(C(C)C)cc1-c1ccc(C(F)(F)F)cc1CN1C(=O)O[C@H](c2cc(C(F)(F)F)cc(C(F)(F)F)c2)[C@@H]1C`, the Potency is 1.66 µM (active).
As for `C[C@H]1O[C@@H](n2cc(F)c(=O)[nH]c2=O)[C@H](O)[C@H]1O`, the Potency was 9.35 µM (active).
Turning to `CCOC(=O)N1CCN([N+]([O-])=NOc2cc(ON=[N+]([O-])N3CCN(C(=O)OCC)CC3)c([N+](=O)[O-])cc2[N+](=O)[O-])CC1`, the Potency was 9.35 µM (active).
With `O[C@@H](COc1cccc2ncccc12)CN1CCN(C2c3ccccc3[C@@H]3[C@H](c4ccccc42)C3(F)F)CC1` (stereo not given in full), the Potency was 20.9 µM (active).
Then `N#Cc1c(N(CC(=O)O)CC(=O)O)sc(C(=O)O)c1CC(=O)O`, with “inactive”; and `CN1c2ccccc2C(=O)N2CCc3c([nH]c4ccccc34)C21` (stereo not given), with “inactive”; and `COc1cc(Cl)cn2c(-c3cccc(NC4CNC4)n3)cnc12`, with “inactive”.
For the molecule `COC(=O)[C@H](c1ccccc1Cl)N1CCc2sccc2C1`, the Potency entry is “inactive”.
`CC(=O)O[C@]1(C(C)=O)CC[C@H]2[C@@H]3C=C(Cl)C4=CC(=O)[C@@H]5C[C@H]5[C@]4(C)[C@@H]3CC[C@@]21C`: the Potency is 20.9 µM (active).
In the case of `CCC[C@H](Nc1nc(-c2ccc(NC(=O)NCC)c(OC)c2)ncc1C)c1cccnc1`, the Potency is 0.0264 µM (active).
Take `OC[C@H]1O[C@@H](OCCc2ccc(O)cc2)[C@H](O)[C@@H](O)[C@H]1O`: the Potency entry was “inactive”.
For `CN(C)CCOc1ccc(-c2nc(-c3ccc4c(c3)CCC4=NO)c(-c3ccncc3)[nH]2)cc1`, the Potency was 20.9 µM (active).
For the molecule `N#CC(=C1Nc2ccccc2S1)c1ccnc(OCc2ccc(CN3CCOCC3)cc2)n1`, the Potency is 20.9 µM (active).
Regarding `COc1c(C)c2c(c(O)c1CC=C(C)CCC(=O)OCCN1CCOCC1)C(=O)OC2`, the Potency is 4.18 µM (active).
For `CN(C(Cc1ccc(OS(=O)(=O)c2cccc3cnccc23)cc1)C(=O)N1CCN(c2ccccc2)CC1)S(=O)(=O)c1cccc2cnccc12` (stereo not given), the Potency was 5.26 µM (active).
With `Cc1cc(C(C)Nc2ccccc2)c2nc(N3CCOCC3)cc(=O)n2c1` (stereo not given), the Potency result is “inactive”.
As to `NC[C@H]1O[C@H](O[C@@H]2[C@@H](O)[C@@H](O[C@H]3O[C@H](CO)[C@@H](O)[C@H](N)[C@@H]3O)[C@H](N)C[C@@H]2N)[C@H](O)[C@@H](O)[C@H]1O`, the Potency result is “inactive”.
`OCCn1cc(-c2ccc3c(c2)CCC3=NO)c(-c2ccncc2)n1`: the Potency result is “inactive”.
In the case of `CCC(=C(c1ccc(O)cc1)c1ccc(OCCNC)cc1)c1ccccc1`, the Potency was 26.4 µM (active).
As to `COC(=O)N1CCN(Cc2cccc(NC(=O)Nc3ccc(C)nc3)c2F)CC1`, the Potency entry was “inactive”.
Consider `CCN1CCC(n2cc(CNc3cc(Cl)c4ncc(C#N)c(Nc5ccc(F)c(Cl)c5)c4c3)nn2)CC1`, for which the Potency is 16.6 µM (active).
Then `CCC(=O)NCC[C@@H]1CCc2ccc3c(c21)CCO3`, with “inactive”; and `CC1(COc2ccc3c(c2)ncn3-c2ccc3cccc(N4CCC(N)CC4)c3n2)COC1`, with 20.9 µM (active); and `CC(C)CN(C[C@H](O)[C@H](Cc1ccccc1)NC(=O)O[C@H]1CCOC1)S(=O)(=O)c1ccc(N)cc1`, with “inactive”.
Turning to `CN1CCC(COc2cnc(-c3cccc(Cn4nc(-c5cccc(C#N)c5)ccc4=O)c3)nc2)CC1`, the Potency result is “inactive”.
`Cc1ccccc1C(=O)c1ccc(Nc2ccc(Br)cc2N)cc1Cl`: the Potency is 11.8 µM (active).
For the molecule `NC(=O)c1ccc(N(C(N)=O)c2c(F)cccc2F)nc1-c1ccc(F)cc1F`, the Potency result is “inactive”.
Regarding `COc1ccc(-c2cc3nccn3c(Nc3ncccc3C(N)=O)n2)cc1OC`, the Potency entry is “inactive”.
Turning to `CCCCn1c(=O)n(Cc2ccccc2F)c(=O)c2[nH]c(Cc3ccc(NC(C)=O)cc3)nc21`, the Potency entry was “inactive”.
For `C[C@H]1[C@H](O)O[C@@H]2O[C@@]3(C)CC[C@@H]4[C@H](C)CC[C@@H]1[C@@]24OO3`, the Potency is 1.32 µM (active).

Source of the values: PubChem BioAssay (NCATS).
